# Reference: paper PMC4336329 (PLoS ONE, 2015)
# In all, about 310,000 compounds went through this assay and about 14,000 (4.5%) showed an effect of 50% or more. Effects have a minus sign here. The sample as a whole holds a higher share of strong results than the screen did.
# Target: human ether-à-go-go-related gene (hERG) potassium channel (human, UniProt Q12809)
# Assay: primary screen, population patch clamp on CHO cells stably expressing hERG; higher = less effect of the substance
# 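Further: peak tail current of the secondary pulse compared with the same well before compound.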
# Sequence of human ether-à-go-go-related gene (hERG) potassium channel (Q12809 whole entry, looked up): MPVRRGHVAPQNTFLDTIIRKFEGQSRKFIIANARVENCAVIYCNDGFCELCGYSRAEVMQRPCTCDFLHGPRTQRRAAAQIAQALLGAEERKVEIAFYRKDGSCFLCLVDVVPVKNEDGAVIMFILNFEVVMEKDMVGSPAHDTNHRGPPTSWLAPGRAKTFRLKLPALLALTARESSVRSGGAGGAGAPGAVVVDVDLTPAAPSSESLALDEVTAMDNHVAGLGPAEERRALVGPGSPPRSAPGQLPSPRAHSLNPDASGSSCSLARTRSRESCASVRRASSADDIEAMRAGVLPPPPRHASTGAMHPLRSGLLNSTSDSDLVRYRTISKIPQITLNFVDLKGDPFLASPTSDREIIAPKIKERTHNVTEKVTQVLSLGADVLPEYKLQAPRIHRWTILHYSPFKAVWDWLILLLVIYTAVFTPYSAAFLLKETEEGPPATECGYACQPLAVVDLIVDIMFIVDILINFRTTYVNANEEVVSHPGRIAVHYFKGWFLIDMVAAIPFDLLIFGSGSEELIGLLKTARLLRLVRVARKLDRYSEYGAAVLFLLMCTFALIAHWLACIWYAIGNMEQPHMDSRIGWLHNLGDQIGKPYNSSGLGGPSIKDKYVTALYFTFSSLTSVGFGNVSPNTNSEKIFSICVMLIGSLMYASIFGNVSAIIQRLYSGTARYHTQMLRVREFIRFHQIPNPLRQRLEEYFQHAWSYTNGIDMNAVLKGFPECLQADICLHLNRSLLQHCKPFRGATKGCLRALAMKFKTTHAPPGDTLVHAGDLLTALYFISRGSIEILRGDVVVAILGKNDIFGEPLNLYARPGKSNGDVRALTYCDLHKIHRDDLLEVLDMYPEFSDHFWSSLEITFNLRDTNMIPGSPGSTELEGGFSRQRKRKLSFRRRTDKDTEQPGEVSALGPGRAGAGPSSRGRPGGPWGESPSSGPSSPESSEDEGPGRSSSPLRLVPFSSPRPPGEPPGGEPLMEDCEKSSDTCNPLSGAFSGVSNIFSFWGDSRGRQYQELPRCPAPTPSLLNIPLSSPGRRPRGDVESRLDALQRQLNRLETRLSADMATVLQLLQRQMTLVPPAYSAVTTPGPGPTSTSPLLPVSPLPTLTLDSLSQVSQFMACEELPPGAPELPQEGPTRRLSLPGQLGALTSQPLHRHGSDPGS
row,Compound,"hERG current change (%, negative = inhibition) at 10uM"
1,CCN1CCc2c(C#N)c(N3CCOCC3)nc(N3CCOCC3)c2C1,5.21%
2,O=C(N/N=C/c1ccc([N+](=O)[O-])cc1)c1cccnc1,0.658%
3,CCOc1cc(/C=N/Nc2nc(N3CCCC3)nc(N3CCCC3)n2)ccc1O,-61.4%
4,Cc1ccc2oc(=O)c3cc(C(=O)NCCCN4CCc5ccccc5C4)sc3c2c1,-6.63%
5,CC(=O)Oc1ccc(C(=O)Nc2cccc3c2CCCC3)cc1,10.4%
6,COc1ccc(N=N/C(C(C)=O)=C(/C)O)cc1,-24.5%
7,Cc1ccc(C(=O)C2CCN(CC(=O)Nc3ccc(N(C)C)cc3)CC2)cc1,-36.4%
8,Cc1ccc(C2(c3noc(CN4CCOCC4)n3)CCCC2)cc1,17.3%
9,COc1ccccc1NC(=O)N1CCN(c2ccnc3cc(Cl)ccc23)CC1,-80.5%
10,CC(C)C(C(=O)O)N1C(=O)/C(=C/c2cccn2C)SC1=S (stereo not drawn),-0.129%
11,COc1ccc(CCNC(=O)CCC(=O)N2CCOc3ccc(Cl)cc32)cc1OC,-20.2%
12,Cc1ccc(CNC(=O)c2nc3nc(C)cc(C)n3n2)cc1,14.4%
13,CC(=O)Nc1ccc(C(=O)N/N=C/c2ccncc2)cc1,0.536%
14,CC1=C(C#N)C(NC(=O)C2CC2)(C(F)(F)F)C(=O)N1 (stereo not drawn),-2.06%
15,O=C(c1cccs1)N(C(=O)c1cccs1)c1ccccn1,9.68%
16,COC(=O)[C@H](CCSC)NC(=O)NCc1cccs1,20.6%
17,O=C(Nc1ccc(Cl)c(Cl)c1)N(Cc1cccnc1)Cc1ccco1,-73.7%
18,CCOC(=O)C1(Cc2ccc(Cl)cc2)CCN(C(=O)c2cscn2)CC1,-37.4%
19,CCOc1ccc(OCCC(=O)N(CC)CC(=O)NCc2ccc(Cl)cc2)cc1,-60.5%

row,Compound,"hERG current change (%, negative = inhibition) at 10uM"
1,CN(C)c1ccc(/C=C/C=N/Nc2nc(N3CCOCC3)nc(N3CCOCC3)n2)cc1,0.992%
2,CN(C)c1ccc(CNCC2CCCO2)cc1.Cl (stereo not drawn),10.5%
3,CCOC(=O)N1CCN(c2cccc(C)c2C)CC1,-2.36%
4,CCOc1ccc2[nH]c3c(N4CCN(C(=O)c5ccco5)CC4)ncnc3c2c1,-58.4%
5,CCn1c(SCC(=O)c2ccc(Cl)cc2)nnc1-c1cccs1,-10.8%
6,COc1ccc(-n2ncc3c2CC(C)(C)CC3NC(=O)c2ccnn2C)cc1 (stereo not drawn),-78%
7,Cc1n[nH]c(C)c1S(=O)(=O)N1CCC(C(=O)N2CCn3c2nc2ccccc23)CC1,-3.79%
8,O=C(NNCC(O)COc1ccccc1)c1ccccc1 (stereo not drawn),1.06%
9,CCN(CC)CCn1c(NS(=O)(=O)c2ccc(C)cc2)nc2ccccc21,-51%
10,CCCCCCCCNC(=O)c1ccc(C)cc1,10.9%
11,CC(=O)N1CCC(C(=O)N2CCN(S(=O)(=O)c3ccc(F)cc3)CC2)CC1,-1.33%
12,CCCC(=O)NC(=S)Nc1cccc(Cl)c1N1CCCCC1,14.1%
13,COc1ccccc1N(Cc1ccccc1)S(=O)(=O)c1cccc(C(=O)NC2CC(C)(C)NC(C)(C)C2)c1,-73.4%
14,COc1ccc(-n2cnnc2SCC(=O)Nc2cc(S(=O)(=O)N3CCCCC3)ccc2C)cc1,-84%
15,CCCCCC(=O)Nc1cccc(C2=NOC3(C2)C[C@@H](C(N)=O)N(C(=O)c2ccc(Cl)cc2)C3)c1 (stereo partly drawn),-29.6%
16,CN(c1cccc(NC(=O)c2cccc([N+](=O)[O-])c2)c1)S(C)(=O)=O,13.1%
17,Cc1nn(CC(=O)NCc2ccccc2)c(=O)c2cccn12,9.27%
18,CC(NC(=O)/C=C/c1ccco1)c1nc2ccccc2n1Cc1ccccc1F (stereo not drawn),0.704%
19,CCN1CCN(c2nnc(-c3ccc(C)cc3)c3ccccc23)CC1,-66.5%

row,Compound,"hERG current change (%, negative = inhibition) at 10uM"
1,CCO[C@H]1OC(C(=O)NCc2nc3ccccc3[nH]2)=C[C@@H](c2cn(C(C)=O)c3ccccc23)[C@@H]1CCCO,-49.7%
2,CC(=C1C(=O)c2ccccc2C1=O)N1CCN(c2ccccn2)CC1,-28.3%
3,Cc1ccc2[nH]c(=O)c(CN(Cc3ccccc3)C(=S)NCCCN(C)C)cc2c1,-24.9%
4,COc1ccc(/C=C/C(=O)N(c2ccccn2)C2CCCCC2)cc1OC,-6.44%
5,CN(C(=O)c1cc([N+](=O)[O-])ccc1N1CCCC1)C1CCCCC1,1.07%
6,O=C(NCCCn1ccnc1)c1cc(S(=O)(=O)N2CCOCC2)ccc1F,26.8%
7,O=C(c1ccc(CS(=O)c2cccc(Cl)c2)o1)N1CCOCC1 (stereo not drawn),10.8%
8,C=CCn1c(SCC(=O)Nc2ccc(C(=O)O)cc2)nnc1-c1cccnc1,34.6%
9,O=C(CSc1nnc(-c2ccco2)o1)Nc1c(F)cccc1F,-1.95%
10,COc1cc(CC(=O)Oc2ccc3c(c2)OCO3)cc(OC)c1OC,-2.51%
11,CCN1CCN(CCCNC(=O)C2CCN(c3nnc(-n4cccc4)s3)CC2)CC1,-3.56%
12,CC(=O)c1ccc(-n2c(C)ccc2-c2ccccc2)cc1,1%
13,OCC[C@H]1C[C@H](O)[C@@H](O)[C@]2(OCc3ccccc32)O1,11.9%
14,CCn1c(=O)cc(OCC(=O)NCc2ccco2)c2ccccc21,0.766%
15,COc1ccc(C(=O)N2CCN(CCNC(=O)C(=O)Nc3ccc(F)cc3)CC2)cc1,-69.6%
16,O=C(Nc1ccc(C(F)(F)F)cc1)N1CCN(c2ccnc3cc(Cl)ccc23)CC1,-62.2%
17,Cc1onc(-c2ccccc2Cl)c1C(=O)N1CCN(c2ncccn2)CC1,2.45%
18,Cc1oc(-c2ccccc2)nc1CS(=O)CC(=O)NC1CCCCCC1 (stereo not drawn),-11.5%
19,Cc1nn(CCO)c2nc(-c3cccs3)cc(C(F)(F)F)c12,2.32%
